Results published in the supplement of paper PMC11732987, “Enantioselective OTUD7B fragment discovery through chemoproteomics screening and high-throughput optimisation” (Communications Chemistry, 2025).

Tests used:
Assay in all cases: log2 ratio of Biotin-Ahx-Ub-VS probe labelling (fragment/DMSO); higher = less target engagement (more negative = stronger competition), active = hit call of the paper (q ≤ 0.05, log2 ratio ≤ -1)
Details in all cases: compound concentration: 200 uM; treatment time: 3 h
USP34 = USP34 (UniProt Q70CQ2)
Summary of the method: (§1)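 Fragment (200 µM) or vehicle was incubated for 3 h with triplicate HEK293T lysate samples of 495 µg, which were then treated with Biotin-Ahx-Ub-VS at 0.5 µM final for 1 h. Labelled DUBs were enriched on NeutrAvidin, digested with LysC and trypsin, and analysed by diaPASEF LC-MS/MS. Values are average log2 fragment/vehicle ratios from an unpaired t-test on global-median-normalised Spectronaut label-free quantities, using proteins with ≥2 unique peptides.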

USP36 = molecular target: T1, USP36 (UniProt Q9P275)
T1 sequence (whole entry): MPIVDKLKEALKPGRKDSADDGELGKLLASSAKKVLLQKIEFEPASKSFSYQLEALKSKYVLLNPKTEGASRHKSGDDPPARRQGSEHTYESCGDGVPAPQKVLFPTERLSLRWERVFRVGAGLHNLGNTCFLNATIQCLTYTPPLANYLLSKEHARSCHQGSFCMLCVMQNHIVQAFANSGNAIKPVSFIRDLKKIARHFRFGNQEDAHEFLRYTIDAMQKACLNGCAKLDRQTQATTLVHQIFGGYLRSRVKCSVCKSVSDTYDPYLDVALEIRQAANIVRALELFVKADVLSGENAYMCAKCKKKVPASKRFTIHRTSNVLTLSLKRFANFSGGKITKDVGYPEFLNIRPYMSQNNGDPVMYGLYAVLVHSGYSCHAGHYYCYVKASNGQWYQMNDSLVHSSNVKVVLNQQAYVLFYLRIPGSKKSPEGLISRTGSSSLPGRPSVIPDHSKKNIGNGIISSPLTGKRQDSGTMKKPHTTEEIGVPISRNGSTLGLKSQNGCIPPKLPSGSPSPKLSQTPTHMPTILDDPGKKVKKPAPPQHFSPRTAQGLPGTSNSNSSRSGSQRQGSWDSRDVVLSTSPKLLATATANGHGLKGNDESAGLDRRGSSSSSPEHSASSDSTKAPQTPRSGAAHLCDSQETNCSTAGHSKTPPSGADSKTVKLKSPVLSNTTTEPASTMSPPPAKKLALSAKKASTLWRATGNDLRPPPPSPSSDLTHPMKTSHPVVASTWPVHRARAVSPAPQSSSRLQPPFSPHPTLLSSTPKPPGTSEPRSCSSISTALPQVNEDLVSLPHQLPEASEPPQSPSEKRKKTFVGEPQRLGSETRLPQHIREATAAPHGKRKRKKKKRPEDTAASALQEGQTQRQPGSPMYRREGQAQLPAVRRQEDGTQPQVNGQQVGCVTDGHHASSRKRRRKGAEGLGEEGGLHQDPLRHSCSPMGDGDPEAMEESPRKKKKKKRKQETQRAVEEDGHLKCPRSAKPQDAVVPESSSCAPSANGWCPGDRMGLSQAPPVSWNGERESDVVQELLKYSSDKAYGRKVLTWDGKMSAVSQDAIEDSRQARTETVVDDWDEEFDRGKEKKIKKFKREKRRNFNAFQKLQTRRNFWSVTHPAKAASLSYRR
Summary of the method: as §1

USP38 = molecular target: T2, USP38 (UniProt Q8NB14)
T2 sequence (whole entry): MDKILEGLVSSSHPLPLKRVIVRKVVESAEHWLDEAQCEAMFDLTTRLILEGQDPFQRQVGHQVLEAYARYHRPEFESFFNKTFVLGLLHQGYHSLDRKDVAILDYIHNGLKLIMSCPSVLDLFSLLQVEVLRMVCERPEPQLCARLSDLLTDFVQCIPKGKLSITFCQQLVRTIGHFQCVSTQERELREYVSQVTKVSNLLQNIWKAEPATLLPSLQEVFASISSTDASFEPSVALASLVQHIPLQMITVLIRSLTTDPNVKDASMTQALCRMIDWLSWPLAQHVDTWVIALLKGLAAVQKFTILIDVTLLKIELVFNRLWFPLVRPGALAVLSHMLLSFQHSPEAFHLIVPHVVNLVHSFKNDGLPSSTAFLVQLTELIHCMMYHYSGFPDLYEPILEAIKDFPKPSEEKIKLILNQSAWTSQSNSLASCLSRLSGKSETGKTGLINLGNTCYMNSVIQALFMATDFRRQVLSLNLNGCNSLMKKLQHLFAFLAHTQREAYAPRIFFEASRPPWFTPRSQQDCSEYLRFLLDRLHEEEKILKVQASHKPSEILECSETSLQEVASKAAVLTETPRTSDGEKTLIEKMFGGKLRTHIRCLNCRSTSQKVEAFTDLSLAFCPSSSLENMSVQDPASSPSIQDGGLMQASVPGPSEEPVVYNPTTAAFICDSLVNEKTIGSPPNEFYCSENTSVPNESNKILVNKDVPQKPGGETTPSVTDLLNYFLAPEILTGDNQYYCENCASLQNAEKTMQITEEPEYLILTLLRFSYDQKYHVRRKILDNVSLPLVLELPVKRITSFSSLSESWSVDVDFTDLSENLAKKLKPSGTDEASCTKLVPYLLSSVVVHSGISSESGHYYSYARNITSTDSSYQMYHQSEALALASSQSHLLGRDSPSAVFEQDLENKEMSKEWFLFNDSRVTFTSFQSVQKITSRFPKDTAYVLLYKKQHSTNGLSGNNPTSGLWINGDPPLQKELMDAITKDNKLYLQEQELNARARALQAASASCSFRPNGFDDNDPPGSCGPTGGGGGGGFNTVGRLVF
Summary of the method: as §1

USP39 = molecular target: T3, USP39 (UniProt Q53GS9)
T3 sequence (whole entry): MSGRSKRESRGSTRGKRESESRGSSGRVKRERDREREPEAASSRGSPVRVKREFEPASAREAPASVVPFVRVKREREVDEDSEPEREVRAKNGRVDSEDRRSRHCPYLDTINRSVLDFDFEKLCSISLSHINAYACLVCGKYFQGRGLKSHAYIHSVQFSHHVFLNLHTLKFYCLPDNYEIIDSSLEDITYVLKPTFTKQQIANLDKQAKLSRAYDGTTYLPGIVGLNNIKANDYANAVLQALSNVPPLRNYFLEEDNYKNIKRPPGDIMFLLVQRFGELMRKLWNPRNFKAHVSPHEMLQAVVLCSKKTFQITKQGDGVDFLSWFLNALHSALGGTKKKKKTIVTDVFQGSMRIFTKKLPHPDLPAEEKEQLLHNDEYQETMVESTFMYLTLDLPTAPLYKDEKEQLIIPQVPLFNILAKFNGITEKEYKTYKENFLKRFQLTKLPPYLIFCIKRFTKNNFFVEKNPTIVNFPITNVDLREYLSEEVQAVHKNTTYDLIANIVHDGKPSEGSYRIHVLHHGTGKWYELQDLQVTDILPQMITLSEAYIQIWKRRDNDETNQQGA
Summary of the method: as §1

USP4 = molecular target: T4, USP4 (UniProt Q13107)
T4 sequence (whole entry): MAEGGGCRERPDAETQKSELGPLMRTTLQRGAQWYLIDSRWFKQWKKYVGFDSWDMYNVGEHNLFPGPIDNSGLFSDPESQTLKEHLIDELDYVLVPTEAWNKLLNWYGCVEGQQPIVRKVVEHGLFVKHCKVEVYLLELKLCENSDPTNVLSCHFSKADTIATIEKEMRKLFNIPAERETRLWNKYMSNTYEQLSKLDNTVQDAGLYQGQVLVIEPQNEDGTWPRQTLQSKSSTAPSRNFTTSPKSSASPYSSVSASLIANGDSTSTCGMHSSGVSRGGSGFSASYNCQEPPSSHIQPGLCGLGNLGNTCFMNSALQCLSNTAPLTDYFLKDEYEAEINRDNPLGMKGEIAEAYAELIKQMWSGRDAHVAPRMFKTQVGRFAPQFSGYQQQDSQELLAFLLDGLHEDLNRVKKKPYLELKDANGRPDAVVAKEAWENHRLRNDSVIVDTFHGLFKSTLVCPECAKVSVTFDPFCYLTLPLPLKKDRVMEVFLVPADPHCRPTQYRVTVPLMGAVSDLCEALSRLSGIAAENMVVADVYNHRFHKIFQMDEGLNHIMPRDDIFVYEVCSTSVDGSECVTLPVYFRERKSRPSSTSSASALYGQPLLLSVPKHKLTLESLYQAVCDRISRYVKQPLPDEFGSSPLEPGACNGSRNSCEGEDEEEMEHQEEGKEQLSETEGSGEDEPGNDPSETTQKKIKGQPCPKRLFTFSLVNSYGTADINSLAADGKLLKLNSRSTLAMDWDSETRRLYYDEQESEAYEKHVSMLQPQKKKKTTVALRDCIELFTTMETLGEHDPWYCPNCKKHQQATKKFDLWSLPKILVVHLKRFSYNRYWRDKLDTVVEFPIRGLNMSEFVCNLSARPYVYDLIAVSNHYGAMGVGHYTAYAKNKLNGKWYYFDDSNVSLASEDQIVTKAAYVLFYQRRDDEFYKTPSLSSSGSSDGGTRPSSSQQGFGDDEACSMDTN
Summary of the method: as §1

Measured: log2 ratio of Biotin-Ahx-Ub-VS probe labelling

Chain of USP34 (Q70CQ2 whole entry, the tested form may be a part): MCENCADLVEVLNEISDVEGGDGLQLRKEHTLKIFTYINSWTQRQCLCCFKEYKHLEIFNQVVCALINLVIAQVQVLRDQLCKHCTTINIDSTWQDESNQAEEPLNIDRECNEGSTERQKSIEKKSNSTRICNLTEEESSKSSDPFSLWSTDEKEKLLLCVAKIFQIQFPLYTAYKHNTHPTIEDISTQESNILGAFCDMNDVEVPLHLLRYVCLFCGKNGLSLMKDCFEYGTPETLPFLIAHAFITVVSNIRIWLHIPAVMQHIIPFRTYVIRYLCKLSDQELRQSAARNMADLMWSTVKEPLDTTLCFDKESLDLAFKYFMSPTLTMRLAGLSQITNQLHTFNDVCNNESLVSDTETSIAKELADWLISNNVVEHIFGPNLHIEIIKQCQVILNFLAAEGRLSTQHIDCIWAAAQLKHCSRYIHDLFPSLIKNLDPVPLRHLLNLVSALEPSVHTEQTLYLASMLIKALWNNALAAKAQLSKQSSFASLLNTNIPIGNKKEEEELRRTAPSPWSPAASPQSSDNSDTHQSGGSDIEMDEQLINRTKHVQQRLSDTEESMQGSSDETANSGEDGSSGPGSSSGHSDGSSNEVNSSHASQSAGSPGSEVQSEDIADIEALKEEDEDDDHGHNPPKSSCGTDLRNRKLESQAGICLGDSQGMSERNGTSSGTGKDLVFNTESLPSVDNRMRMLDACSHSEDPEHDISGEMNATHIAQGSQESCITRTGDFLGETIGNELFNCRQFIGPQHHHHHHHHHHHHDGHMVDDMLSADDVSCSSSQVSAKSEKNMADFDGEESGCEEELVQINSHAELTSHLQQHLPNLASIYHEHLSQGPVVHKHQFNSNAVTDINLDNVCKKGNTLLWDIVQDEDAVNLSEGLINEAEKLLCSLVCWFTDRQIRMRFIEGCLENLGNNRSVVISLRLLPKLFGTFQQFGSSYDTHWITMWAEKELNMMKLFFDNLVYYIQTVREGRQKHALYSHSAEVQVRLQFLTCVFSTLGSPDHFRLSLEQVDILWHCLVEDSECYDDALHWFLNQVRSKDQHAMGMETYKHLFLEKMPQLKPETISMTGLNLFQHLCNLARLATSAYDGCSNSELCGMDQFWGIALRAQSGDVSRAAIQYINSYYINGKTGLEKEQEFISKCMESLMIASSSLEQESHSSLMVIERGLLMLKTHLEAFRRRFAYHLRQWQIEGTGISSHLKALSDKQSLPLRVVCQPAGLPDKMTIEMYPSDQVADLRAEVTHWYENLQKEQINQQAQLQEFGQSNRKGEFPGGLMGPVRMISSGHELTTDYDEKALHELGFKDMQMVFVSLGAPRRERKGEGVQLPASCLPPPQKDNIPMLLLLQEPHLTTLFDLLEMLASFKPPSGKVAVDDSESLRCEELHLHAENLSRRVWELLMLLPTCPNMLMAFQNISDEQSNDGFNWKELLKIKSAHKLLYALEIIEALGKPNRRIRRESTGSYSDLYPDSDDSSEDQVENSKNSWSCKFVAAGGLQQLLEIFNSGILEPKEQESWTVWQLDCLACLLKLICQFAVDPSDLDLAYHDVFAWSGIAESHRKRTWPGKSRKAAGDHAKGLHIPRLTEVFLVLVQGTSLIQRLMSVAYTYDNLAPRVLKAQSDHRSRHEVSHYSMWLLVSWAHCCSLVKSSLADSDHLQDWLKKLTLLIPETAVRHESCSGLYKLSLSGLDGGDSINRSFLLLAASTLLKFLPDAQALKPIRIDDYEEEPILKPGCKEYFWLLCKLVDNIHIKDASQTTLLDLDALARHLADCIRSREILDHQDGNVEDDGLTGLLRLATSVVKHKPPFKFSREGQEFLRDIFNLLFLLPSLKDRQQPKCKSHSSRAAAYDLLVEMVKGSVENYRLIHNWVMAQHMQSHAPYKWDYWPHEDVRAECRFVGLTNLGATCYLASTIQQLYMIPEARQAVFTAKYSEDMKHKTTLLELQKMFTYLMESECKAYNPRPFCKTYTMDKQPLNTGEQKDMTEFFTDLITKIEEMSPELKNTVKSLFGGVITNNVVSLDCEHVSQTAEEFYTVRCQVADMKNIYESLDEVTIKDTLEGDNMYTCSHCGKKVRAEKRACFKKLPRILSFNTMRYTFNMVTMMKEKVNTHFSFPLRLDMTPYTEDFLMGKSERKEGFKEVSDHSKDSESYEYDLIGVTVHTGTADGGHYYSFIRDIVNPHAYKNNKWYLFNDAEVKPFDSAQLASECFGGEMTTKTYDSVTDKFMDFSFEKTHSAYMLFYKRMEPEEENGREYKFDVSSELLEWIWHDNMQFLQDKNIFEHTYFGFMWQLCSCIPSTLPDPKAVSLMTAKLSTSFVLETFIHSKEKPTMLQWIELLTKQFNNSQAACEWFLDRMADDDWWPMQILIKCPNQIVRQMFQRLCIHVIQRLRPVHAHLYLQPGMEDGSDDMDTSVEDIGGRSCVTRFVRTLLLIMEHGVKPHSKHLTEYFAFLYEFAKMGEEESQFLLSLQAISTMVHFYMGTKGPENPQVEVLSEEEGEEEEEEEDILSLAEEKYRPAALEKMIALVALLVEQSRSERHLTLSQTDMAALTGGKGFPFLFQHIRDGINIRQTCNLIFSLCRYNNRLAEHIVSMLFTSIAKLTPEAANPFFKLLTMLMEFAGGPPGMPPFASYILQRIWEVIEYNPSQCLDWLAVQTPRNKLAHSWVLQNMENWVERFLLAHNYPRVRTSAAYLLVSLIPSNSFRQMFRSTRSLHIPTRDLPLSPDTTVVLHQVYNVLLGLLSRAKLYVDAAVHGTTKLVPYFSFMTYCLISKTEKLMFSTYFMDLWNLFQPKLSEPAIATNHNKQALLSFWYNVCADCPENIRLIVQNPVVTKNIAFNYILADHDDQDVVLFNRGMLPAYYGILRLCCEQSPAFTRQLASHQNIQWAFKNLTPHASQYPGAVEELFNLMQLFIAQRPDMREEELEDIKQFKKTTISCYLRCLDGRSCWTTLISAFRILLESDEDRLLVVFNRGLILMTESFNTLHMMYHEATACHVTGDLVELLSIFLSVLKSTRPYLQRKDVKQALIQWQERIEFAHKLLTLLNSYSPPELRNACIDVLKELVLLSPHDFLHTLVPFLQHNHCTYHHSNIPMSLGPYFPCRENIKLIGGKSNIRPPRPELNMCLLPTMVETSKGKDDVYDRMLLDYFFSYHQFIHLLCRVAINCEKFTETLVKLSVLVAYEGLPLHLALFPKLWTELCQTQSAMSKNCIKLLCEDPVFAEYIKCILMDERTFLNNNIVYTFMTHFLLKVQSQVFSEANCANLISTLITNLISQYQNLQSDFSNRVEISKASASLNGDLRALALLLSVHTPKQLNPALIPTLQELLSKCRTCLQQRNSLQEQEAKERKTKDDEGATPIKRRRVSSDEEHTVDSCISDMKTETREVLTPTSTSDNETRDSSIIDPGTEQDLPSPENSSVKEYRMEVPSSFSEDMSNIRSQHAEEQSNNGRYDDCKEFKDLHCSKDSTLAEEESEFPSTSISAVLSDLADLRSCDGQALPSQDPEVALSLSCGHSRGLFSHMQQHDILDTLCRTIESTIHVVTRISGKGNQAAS

O=C(CCl)NC1CCC2(CC1)OCCO2
inactive: USP34 -0.314 | USP36 -0.227 | USP38 -0.0225 | USP39 0.0631 | USP4 -0.0958
